Experimental data reported in PubChem BioAssay (NCI).
About 79,000 compounds went through this panel and 15% of them were active in at least one assay; those are over-represented in the sample as a whole. Cut-off read from the data, not from the text of the source: active = growth inhibition above about 70%; inactive = the rest.

Key:
[1] = NCI Yeast Anticancer Drug Screen. Data for the rad50 strain (AID 155);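 note: 0% = growth of vehicle-only cultures of the same strain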; conditions: S. cerevisiae rad50 strain growth inhibition; at 50.0 µM; stronger effect = higher value
In short: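 Readout: growth inhibition relative to vehicle-treated cultures. Compound exposure was carried out in a genetically defined yeast strain deficient in DNA damage repair.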

[2] = NCI Yeast Anticancer Drug Screen. Data for the mec2-1 strain (AID 157); conditions: S. cerevisiae mec2-1 strain, at 50.0 µM, stronger effect = higher value
In short: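 Readout is yeast growth inhibition, normalised to vehicle-treated controls, in the mec2-1 strain exposed to compound.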

[3] = NCI Yeast Anticancer Drug Screen. Data for the sgs1 mgt1 strain (AID 161);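 note: 0% = growth of cultures given vehicle only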; conditions: S. cerevisiae sgs1 mgt1 strain, at 50.0 µM, stronger effect = higher value
In short: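 Compounds are added to genetically altered yeast, and growth is compared with cultures given vehicle alone to give percent inhibition.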

[4] = NCI Yeast Anticancer Drug Screen. Data for the cln2 rad14 strain (AID 165);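 note: 0% = growth equal to vehicle treated cultures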; conditions: S. cerevisiae cln2 rad14 strain, at 50.0 µM, stronger effect = higher value
In short: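 Relative to vehicle controls, growth inhibition of compound-treated cln2 rad14 yeast was recorded.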

[5] = NCI Yeast Anticancer Drug Screen. Data for the bub3 strain (AID 167); conditions: S. cerevisiae bub3 mutant strain, at 50.0 µM, stronger effect = higher value
In short: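 Readout: yeast growth inhibition, expressed relative to vehicle-only wells. The test organism is a mutant strain from a panel with lesions in DNA repair or checkpoint genes.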

[6] = NCI Yeast Anticancer Drug Screen. Data for the mlh1 rad18 strain (AID 175); conditions: S. cerevisiae mlh1 rad18 strain growth inhibition; at 50.0 µM; stronger effect = higher value
In short: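 Test agents were incubated with a yeast strain of defined genotype (DNA damage repair defect). Inhibition of growth was derived by comparison with vehicle-exposed cultures.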

Measured: growth inhibition

CCCCNC(=S)C(=S)NCCCC
inactive: [1] 10.7% | [2] -0.3% | [3] 0.05% | [4] 26.9% | [5] 17.4% | [6] -11.2%

CCOc1ccccc1N=Nc1c(C)nc(N)nc1OCC
inactive: [1] 6.65% | [2] 6.65% | [3] 6.55% | [4] -30.1% | [5] 4% | [6] 14.9%

C=C1C(=O)OC2C1CC(OC(C)=O)/C(C)=C/CCC1(C)OC21 (configuration not stated)
inactive: [1] -4.5% | [2] -35.3% | [3] 6% | [4] -6.25% | [5] -27.6% | [6] -68.2%

CS(=O)(=O)c1nc(Cl)c2[nH]c(Cl)nc2n1
inactive: [1] 16.9% | [2] -19.5% | [3] 5.35% | [4] -11.3% | [5] 12.2% | [6] 22%

CCCCCCCCCCCCCCCCCCNc1ccccc1
inactive: [1] -6.15% | [2] 9.15% | [3] 12.2% | [4] -29.8% | [5] 1.15% | [6] 16.2%

O=[N+]([O-])c1cccc(-c2cc(-c3cccs3)cc(-c3ccccc3)n2)c1
inactive: [1] 6.7% | [2] 3.95% | [3] -1.95% | [4] -1.4% | [5] 2.85% | [6] 4.95%

Nc1ncnc2c1cnn2-c1ccc(Cl)cc1
inactive: [1] 42% | [2] 9.15% | [3] 62.6% | [4] -7.2% | [5] 23.8% | [6] 48%

c1ccc(CNc2ccccc2)cc1
inactive: [1] 3.6% | [2] -29.5% | [3] -24.4% | [4] 12.1% | [5] -18.9% | [6] -2.1%

C=CCc1cc(OC)c2c(c1)C(O)CC(c1ccccc1)O2 (configuration not stated)
inactive: [1] 15.2% | [2] -24.6% | [3] -34.6% | [4] -6.2% | [5] 2.9% | [6] 1.55%

CCCCCOC(c1cc2c(cc1Br)OCO2)C(C)Br (configuration not stated)
inactive: [1] 8.9% | [2] 22.1% | [3] 10.8% | [4] 19.4% | [5] 22.8% | [6] 13.5%

Cc1cccc(O)c1O
inactive: [1] 25.2% | [2] 0.15% | [3] 23.1% | [4] -0.2% | [5] 16.8% | [6] 20.4%

Cn1cnc2ncnc(Oc3ccc(Cl)cc3)c21
inactive: [1] -13.5% | [2] -10.3% | [3] -2.95% | [4] 4.45% | [5] -27.1% | [6] -14.1%

CN(CC1CCCCC1=O)CC1CCCCC1=O (configuration not stated)
inactive: [1] 8.65% | [2] 10.2% | [3] -11.1% | [4] -8.8% | [5] 19% | [6] -3.55%

C[N+]1(Cc2ccccc2)CCC(=O)CC1
inactive: [1] 4.05% | [2] -12.9% | [3] -7.1% | [4] -13.1% | [5] 10.9% | [6] -13.8%

O=C(CNc1ccccn1)Nn1cnc2ccc(S(=O)(=O)Nc3ccccn3)cc2c1=O
inactive: [1] 32.2% | [2] 28% | [3] 39.4% | [4] -1.1% | [5] 25.6% | [6] 22.6%

CC(=O)N(C1CCCCC1)C1CCCCC1
inactive: [1] 30.2% | [2] 20.6% | [3] 13.4% | [4] -2.05% | [5] -2.2% | [6] 45%

Cc1ccc(S(=O)(=O)N(c2cc(C)ccc2C)c2ccccc2N)cc1
inactive: [1] 58.6% | [2] 50.9% | [3] 41.8% | [4] 49.9% | [5] 20.9% | [6] 25.2%

Nc1ccc(S(=O)(=O)/N=C(\NS(=O)(=O)c2ccc(N)cc2)c2ccccc2)cc1
inactive: [1] 15.7% | [2] 0.65% | [3] 12.2% | [4] 16.2% | [5] 5.85% | [6] 1.45%

COc1cc(C(=O)OC2CC3CN(CCc4c[nH]c5ccccc45)CC3CC2OC)cc(OC)c1OC (configuration not stated)
inactive: [1] 5.9% | [2] 3.25% | [3] 28.4% | [4] 32.9% | [5] 5.05% | [6] 45.7%

N#CC1C[C@@H]2CC3(CCC2CN1C(=O)c1ccccc1)OCCO3 (some centres not stated)
inactive: [1] 8.25% | [2] -9.6% | [3] -12.1% | [4] -24.6% | [5] 0.9% | [6] -14%

CC(=O)OCC12CC(c3ccoc3)OC3CCC4C(=O)OC(CC1C)C4(C)C32 (configuration not stated)
inactive: [1] -19.4% | [2] -29.4% | [3] -18.6% | [4] 4.3% | [5] -23.9% | [6] -22.8%

C=CCOCn1ccc(NC(=O)c2ccccc2)nc1=O
inactive: [1] -58% | [2] -57.1% | [3] -37% | [4] -3.15% | [5] -8.4% | [6] -22.3%

CCC1CC/C(=N\Nc2ccc([N+](=O)[O-])cc2[N+](=O)[O-])c2ccc3c(C)ccc(C)c3c21 (configuration not stated)
inactive: [1] -1% | [2] 7.25% | [3] -8.7% | [4] -14.2% | [5] -2.5% | [6] 6.8%

NC(CC(=O)O)CC(=O)O
inactive: [1] 12.9% | [2] 2.6% | [3] 1.8% | [4] 14.7% | [5] 5.65% | [6] 17.8%

O=C(c1ccccc1)C(c1ccccc1)C1(O)C(=O)Nc2c(Cl)ccc(Cl)c21 (configuration not stated)
inactive: [1] -18.1% | [2] 10.6% | [3] 5% | [4] -0.05% | [5] -8.1% | [6] -29.2%

C/C=C/C=N/N(C(=O)c1cc([N+](=O)[O-])cc([N+](=O)[O-])c1)C1=NC(c2ccccc2)C(c2ccccc2)=NN1 (configuration not stated)
inactive: [1] 41.9% | [2] 24.4% | [3] 13% | [4] 41.1% | [5] 15.3% | [6] 26.3%

O=C1NC(=O)C(=C/C=C/C=C\C2C(=O)NC(=O)NC2=O)C(=O)N1
inactive: [1] -15.1% | [2] -38.4% | [3] -10.1% | [4] 2.1% | [5] -23.1% | [6] -10.6%

CCCOC(=O)C(=O)OCCC
inactive: [1] 2.15% | [2] 21.6% | [3] -23.8% | [4] -6% | [5] -11.3% | [6] -9.2%

N#C/C(=C\Nc1ccccn1)C(=O)c1ccco1
inactive: [1] 6.85% | [2] -19.8% | [3] -19.6% | [4] -0.5% | [5] -55.9% | [6] -3.05%

CC(C)C(O)(C(=O)OCC1=CC[N+]2(C)CCC(O)C12)C(C)O (configuration not stated)
inactive: [1] 27.6% | [2] -15.3% | [3] 11.4% | [4] -21.4% | [5] -3.2% | [6] 1.95%

CCOC(=O)c1ccc(CSc2ccccc2C(=O)OCC)cc1
inactive: [1] -10.3% | [2] -13.1% | [3] 9.95% | [4] -60.1% | [5] -17.1% | [6] -43.2%

CCCOC1CC(C)C(O)C(C)C1 (configuration not stated)
inactive: [1] 24.6% | [2] -4.15% | [3] 3.35% | [4] -10.8% | [5] -1.35% | [6] 15.5%

CCCC(=O)C(N)Cc1ccccc1 (configuration not stated)
inactive: [1] -3.8% | [2] -6.1% | [3] -6% | [4] 12.3% | [5] 12.2% | [6] -6.3%

COc1ccc(C2C(C#N)=C(N)NC(=O)C2C(N)=O)cc1 (configuration not stated)
inactive: [1] -12.6% | [2] -11.8% | [3] -16.8% | [4] -0.1% | [5] -4.05% | [6] -19.4%

CC(=O)C(/C=N\N=C(/C)c1cn[nH]c1C)=C(/C)O
inactive: [1] -54.8% | [2] -21.6% | [3] -18.7% | [4] -58.1% | [5] 8.6% | [6] -18.6%

CC(=O)Nc1ccc(OCc2ccccc2)cc1[N+](=O)[O-]
inactive: [1] 20.5% | [2] -11.9% | [3] 9.75% | [4] 10.2% | [5] 6.85% | [6] 28.2%

CC(=O)Nc1c(C)cccc1[N+](=O)[O-]
inactive: [1] 5.35% | [2] -14.2% | [3] 0% | [4] -17.6% | [5] 2.8% | [6] 3.65%

NC(=S)NNC(=O)CCC(=O)Nc1ccccc1Cl
inactive: [1] -0.15% | [2] -2.3% | [3] -11.8% | [4] 37.2% | [5] -3.95% | [6] 6.65%

CC(=O)c1ccc(NC(N)=O)cc1
inactive: [1] 2.15% | [2] -10.4% | [3] 5.3% | [4] -8.1% | [5] -7.15% | [6] -12.5%

COc1ccc(C)cc1NC(=S)NC(=O)c1cccc2ccccc12
inactive: [1] -38.6% | [2] 12.9% | [3] 9.85% | [4] -61.1% | [5] 40% | [6] -1.55%

O=c1[nH]c(=O)c2[nH]cnc2[nH]1
inactive: [1] 8.05% | [2] -6% | [3] 5.9% | [4] 2.55% | [5] 9.9% | [6] 9.75%

O=c1ccn2cnc3c(ncn3C3OC(CO)C(O)C3O)c2n1 (configuration not stated)
inactive: [1] 4.8% | [2] 9% | [3] 10.2% | [4] 7.2% | [5] -10.9% | [6] 9.85%
